Data from PubChem BioAssay.
“And” between values parts separate entries of the source, which are not always exact repeats. Equal values may be shown once. The source made the active and inactive calls. Cut-off read from the data, not from the text of the source, unless noted: active = inhibition above about 80%; inactive = the rest.

Key:
[1] = sensitizers of A549 cells to miR-34 induction, primary screen, imaging, A549 dox-inducible miR-34, nuclei and caspase counts (AID 1347080;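 active = compounds whose cell count with miR-34 switched on is under 0.7 times the count with it off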); conditions: A549 miR-34 inducible, Hoechst nuclei count, 48 h
[2] = LFS_MB_P medulloblastoma growth inhibition, cell-based, chromothripsis tumors, cisplatin or BGB combos (AID 1671449); conditions: LFS_MB_P medulloblastoma cells;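 note: cells exposed for 96 hours; 0% = vehicle DMSO and 100% = killing by high DMSO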
[3] = HDN33 neuroblastoma growth inhibition, cell-based, chromothripsis tumors, cisplatin or BGB combos (AID 1671450); conditions: HDN33 neuroblastoma cells, stronger effect = higher value;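 note: cells exposed to compound for four days; 0% = vehicle DMSO and 100% = cell killing by high DMSO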
[4] = ICB984 medulloblastoma cell growth inhibition, synergistic combos for chromothripsis tumors, cisplatin or BGB combos (AID 1671451; call rule not given here;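 note: cells exposed for 96 hours before readout; 0% = vehicle DMSO and 100% = killing by high DMSO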); conditions: ICB984 medulloblastoma cells, drug combinations, stronger effect = higher value
[5] = LFS_MB_1R medulloblastoma cell growth inhibition, synergistic combos for chromothripsis tumors, cisplatin or BGB combos (AID 1671452); conditions: LFS_MB_1R medulloblastoma cells, stronger effect = higher value;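 note: cells exposed for 96 hours before readout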
[6] = HTB85 osteosarcoma cell growth inhibition, synergistic combos for chromothripsis tumors, BGB or cisplatin IC20 combos (AID 1671453); conditions: HTB85 osteosarcoma cells, drug combinations, stronger effect = higher value;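 note: cells exposed for 96 hours before readout; 0% = vehicle DMSO and 100% = high DMSO killing control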
[7] = CRL2098 osteosarcoma cell growth inhibition, synergistic combos for chromothripsis tumors, BGB or cisplatin IC20 combos (AID 1671454); conditions: CRL2098 osteosarcoma cells, drug combinations, stronger effect = higher value;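 note: cells exposed for 96 h before readout; 0% = vehicle DMSO and 100% = killing by high DMSO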
[8] = HD-MB03 medulloblastoma cell growth inhibition, synergistic combos for chromothripsis tumors, BGB or cisplatin IC20 combos (AID 1671455; in the data active = inhibition above about 83%;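 note: 0% = vehicle DMSO and 100% = high DMSO as cytotoxic control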); conditions: HD-MB03 medulloblastoma cells, stronger effect = higher value
[9] = UWB1.289 ovarian carcinoma cell growth inhibition, synergistic combos for chromothripsis tumors, BGB or cisplatin combos (AID 1671456); conditions: UWB1.289 ovarian carcinoma cells, stronger effect = higher value;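 note: cells exposed to compound for four days; 0% = vehicle DMSO and 100% = killing by high DMSO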
[10] = LFS_MB_2R medulloblastoma cell growth inhibition, synergistic combos for chromothripsis tumors, cisplatin combos (AID 1671457); conditions: LFS_MB_2R medulloblastoma cells, stronger effect = higher value;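 note: cells exposed to compound for four days before readout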
[11] = MDA-MB-436 breast carcinoma cell growth inhibition, synergistic combos for chromothripsis tumors, BGB or cisplatin combos (AID 1671458; call rule not given here;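 note: cells exposed for 96 hours; 0% = vehicle DMSO and 100% = killing by high DMSO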); conditions: MDA-MB-436 breast carcinoma growth inhibition, drug combinations, stronger effect = higher value
[12] = UWB1.289_BRCA1 ovarian cancer growth, cell-based, BGB or cisplatin combinations (AID 1671459); conditions: UWB1.289 BRCA1 ovarian carcinoma, drug combinations, stronger effect = higher value
[13] = human astrocyte viability loss, single and combined drugs, cytotoxicity control for chromothriptic childhood tumor combination screen, cell-based, BGB or cisplatin IC20 combos (AID 1671460); conditions: Human astrocytes, drug combinations, stronger effect = higher value;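 note: cells exposed to compounds for 96 hours before viability readout; 0% = vehicle and 100% = killing control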
[14] = growth inhibition of BT084 medulloblastoma cells, cell-based, ICGC_MB145, cisplatin and BGB IC40 combos (AID 1671461); conditions: drug combinations, stronger effect = higher value;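 note: cells exposed to drugs for 96 hours; 0% = vehicle DMSO and 100% = high DMSO full killing control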
[15] = growth inhibition of RCMB18 medulloblastoma cells, cell-based, cisplatin and BGB IC40 combos (AID 1671462); conditions: stronger effect = higher value;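 note: cells exposed to compound for four days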
[16] = growth inhibition of CRL1545 osteosarcoma cells, cell-based, cisplatin and BGB IC20 combos (AID 1671464); conditions: stronger effect = higher value;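 note: cells exposed to compound for 96 hours before readout; 0% = vehicle DMSO and 100% = high DMSO killing control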
[17] = circadian clock period modulators, cell-based, LOPAC library, luminescence reporter (AID 2774; call rule not given here;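 note: values are relative to mean of DMSO wells on each plate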); conditions: circadian reporter cells, at 7 µM, actives lie on both sides
[18] = system: Hepatitis C virus NS3 helicase; assay: HCV NS3 helicase inhibitors, primary screen, biochemical, fluorescence polarization, LOPAC1280 library (AID 687035; in the data active = inhibition above about 37%); conditions: Purified HCV NS3 helicase, Cy5-dT15 ssDNA binding fluorescence polarization; stronger effect = higher value; concentration not given here
[19] = Cy5 fluorescence quenching or enhancement artefacts, artefact control for HCV NS3 helicase inhibitor project, biochemical, LOPAC1280 (AID 687037; call rule not given here); conditions: Cy5-DNA-NS3h complex fluorescence interference counterscreen
[20] = viability rescue of complex I mutant cybrids, primary screen, cell-based, galactose medium, ATP luminescence (AID 1645843;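 active = z-score of at least 1.8 in each of two replicates, scored against plate mean and spread of sample wells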;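 note: positive z means more ATP and so rescue of galactose-driven cybrid death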); conditions: complex I mutant cybrid cells, 72 h, stronger effect = higher value
[21] = stronger effect = lower value, cell number ratio, induced over uninduced
[22] = measured here: relative caspase fold change +Dox/-Dox
[23] = measured here: total cells with miR-34 induction, stronger effect = lower value
[24] = measured here: total cells without miR-34 induction
[25] = measured here: combination with BGB IC40, at 0.05 µM
[26] = measured here: with BGB IC20 combination, at 0.5 µM
[27] = measured here: with cisplatin IC20 combination, at 0.5 µM
[28] = measured here: combination with cisplatin, at 0.5 µM
[29] = measured here: combination with cisplatin, at 5 µM

Nc1ccccc1NC(=O)CCCCCCC(=O)Nc1ccccc1
fold change [1, 21]: 1.01 (inactive)
fold change [1, 22]: 0.802
cell count [1, 23]: 5630
cell count [1, 24]: 5580
inhibition ([2]; at 0.5 µM, stronger effect = higher value): -12.9% (inactive) and -25.1% (inactive)
inhibition ([2]; measured here: combination with BGB IC20, at 0.005 µM): -23.2% and 0.813%
inhibition ([2]; measured here: combination with BGB IC40, at 0.005 µM): 83.8% and -29.2%
inhibition [2, 25]: -12.1% and -1.18%
inhibition ([2]; measured here: combination with cisplatin, at 0.5 µM, stronger effect = higher value): -8.88% and -35.8%
inhibition ([2]; measured here: combination with cisplatin, at 5 µM, stronger effect = higher value): 46.8% and 54.9%
inhibition ([3]; BGB combo, at 5 µM): 20.6% and 28.7%
inhibition ([3]; at 0.5 µM): 5.22% (inactive) and 5.82% (inactive)
inhibition ([3]; cisplatin combo, at 5 µM): 39.9% and 36.6%
inhibition [3, 26]: 3.82% and 0.196%
inhibition [3, 27]: 11.3% and -1.37%
inhibition ([3]; single agent, at 5 µM): 23.6% and 28%
inhibition ([4]; BGB IC20 combo, at 0.005 µM): -17.1% and -28%
inhibition ([4]; BGB IC40 combo, at 0.005 µM): -32.5% and -14.2%
inhibition ([4]; BGB IC40 combo, at 0.05 µM): -14.5% and 9.77%
inhibition ([4]; at 0.5 µM): -15.5% (inactive) and -30% (inactive)
inhibition ([4]; cisplatin combo, at 0.05 µM): -20.4% and 6.2%
inhibition ([4]; cisplatin combo, at 0.5 µM): -17.3% and -48.3%
inhibition ([4]; cisplatin combo, at 5 µM): -18.3% and -14.7%
inhibition ([4]; measured here: 5 uM single agent, at 5 µM): -14.3% and -5.49%
inhibition ([5]; at 0.5 µM): -20.2% (inactive) and -14.9% (inactive)
inhibition [5, 25]: -18.8% and -20.1%
inhibition [5, 28]: -21.4% and -9.37%
inhibition [5, 29]: 34.7% and 36.3%
inhibition ([6]; at 0.5 µM): 1.45% (inactive) and -7.23% (inactive)
inhibition ([6]; measured here: with BGB IC20, at 0.5 µM): 2.99% and -6.61%
inhibition ([6]; measured here: with BGB IC20, at 5 µM): 19.2% and 7.94%
inhibition ([6]; measured here: with cisplatin IC20, at 0.5 µM): -1.97% and -10.6%
inhibition ([6]; measured here: with cisplatin IC20, at 5 µM): 29.1% and 24.4%
inhibition ([6]; single agent, at 5 µM): 11.1% and 13.2%
inhibition ([7]; at 0.5 µM): -31.9% (inactive) and -38.7% (inactive)
inhibition ([7]; measured here: combination with BGB at IC20, at 0.5 µM): -43.5% and -26.6%
inhibition ([7]; measured here: combination with cisplatin at IC20, at 0.5 µM): -10.1% and -25.3%
inhibition ([8]; at 0.5 µM): -7.05% (inactive) and -2.46% (inactive)
inhibition ([8]; measured here: combo with BGB at IC20, at 0.5 µM): -17.3% and -8.59%
inhibition ([8]; measured here: combo with cisplatin at IC20, at 0.5 µM): -8.12% and 7.03%
inhibition ([9]; at 0.5 µM): -2.22% (inactive) and -4.15% (inactive)
inhibition ([9]; measured here: inhibition with BGB combination, at 0.05 µM): -17% and -12.6%
inhibition ([9]; measured here: inhibition with cisplatin combination, at 0.05 µM): -16.5% and -4.91%
inhibition ([10]; at 0.5 µM): -23.5% (inactive) and -15.8% (inactive)
inhibition [10, 28]: -37.7% and -10.7%
inhibition [10, 29]: 7.67% and 25.4%
inhibition ([11]; at 0.5 µM): -14.6% (inactive) and -1.03% (inactive)
inhibition ([11]; measured here: BGB combination, at 0.5 µM): -7.46% and 0.27%
inhibition ([11]; measured here: BGB combination, at 5 µM): 5.07% and 2.02%
inhibition ([11]; measured here: cisplatin combination, at 0.5 µM): -38.4% and 3.8%
inhibition ([11]; measured here: cisplatin combination, at 5 µM): -8.44% and 23.3%
inhibition ([12]; BGB combination, concentration series, at 5 µM): 0.199% and 30.8%
inhibition ([12]; at 0.5 µM): -7.51% (inactive) and -1.85% (inactive)
inhibition ([12]; cisplatin combination, concentration series, at 5 µM): 21% and 30.8%
inhibition ([13]; at 0.5 µM): 4.47% (inactive) and 4% (inactive)
inhibition ([13]; measured here: combo with BGB IC20, at 0.5 µM): 8.04% and 0.536%
inhibition ([13]; measured here: combo with cisplatin IC20, at 0.5 µM): -1.54% and 9.6%
inhibition ([14]; at 0.5 µM): 4.38% (inactive) and 12.8% (inactive)
inhibition ([14]; cisplatin combination, at 0.5 µM): -7.78% and 20.7%
inhibition ([14]; cisplatin combination, at 5 µM): -10.7% and 73.5%
inhibition ([14]; measured here: BGB IC40 combination 0.05 uM, at 0.05 µM): 4.05% and -2.15%
inhibition ([14]; single agent, at 5 µM): 24.6% and 32.9%
inhibition ([15]; at 0.5 µM): 7.96% (inactive) and 7.04% (inactive)
inhibition ([15]; cisplatin combo, at 5 µM): 43.6% and 67.7%
inhibition ([15]; measured here: BGB IC40 combination, at 0.05 µM): -7.17% and -10.2%
inhibition [15, 28]: 5.88% and 41.6%
inhibition ([15]; single agent, at 5 µM): 30.6% and 7.16%
inhibition ([16]; at 0.5 µM): 12.1% (inactive) and 5.27% (inactive)
inhibition [16, 26]: -6.11% and -18%
inhibition [16, 27]: 19.9% and 16.9%
inhibition ([16]; single agent, at 0.05 µM): 13.3% and -6.35%
inhibition ([16]; single agent, at 5 µM): 14.5% and 19.2%

Oc1ccc(Cn2cc[nH]c2=S)cc1
period change [17]: 0.16 h (inactive)
inhibition [18]: -4% (inactive)
fluorescence ratio (interference) [19]: 1 (inactive)
fold change [1, 21]: 0.942 (inactive)
fold change [1, 22]: 1.11
cell count [1, 23]: 9950
cell count [1, 24]: 10600
z-score [20]: 0.15 (inactive)
